Compound activity (PubChem)
This is a sample that favours compounds with a hit; in the whole collection about 11% have one here.
JMJD2A Tudor inh: JMJD2A Tudor domain (human) inhibition. Potency, µM (titrated, usually from 114 µM), inactives show at the highest dose activity change, negative = inhibition, actives largely listed as inhibitors. 390,000 tested, 4.4% active. AID 504339. AlphaScreen JMJD2A-Tudor / H3K4me3 peptide binding; further: on the % scale 0 is the no-effect control and ±100 the full control effect; nearly all actives have a fitted effect of over 50% in size
BAZ2B block: inhibitors of human BAZ2B bromodomain; AlphaScreen BAZ2B-H3K14Ac peptide displacement; Potency, µM (titrated, usually from 114 µM), inactives show at the highest dose activity change, negative = inhibition, most hits filed as inhibitors; 360,000 tested, 4.4% active; AID 504333; further: on the % scale 0 is the no-effect control and ±100 the full control effect; nearly all actives have a fitted effect of over 60% in size
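AlphaScreen displacement of biotin-H3(5-23)K14Ac peptide (50 nM final) from BAZ2B (50 nM final) in PBS pH 7.4, 0.01% Tween-20; complex preformed 30 min RT, then compounds (top 110 uM) 30 min RT, beads 20 min dark.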
L3MBTL1 inh: inhibitors of human L3MBTL1. Q9Y468. AlphaScreen L3MBTL1–H3K9me1 peptide binding. Potency, µM (highest dose often 57.1 µM), for inactives: at the highest dose activity, negative = inhibition, most hits filed as inhibitors. 230,000 tested, 0.66% active; further: on the % scale 0 is the no-effect control and ±100 the full control effect; nearly all actives have a fitted effect of over 60% in size
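L3MBTL1 (50 nM) pre-complexed 30 min with biotinylated H3(1-15)K9me1 peptide (75 nM), then compounds added for 30 min at room temperature; AlphaScreen streptavidin donor/nickel chelate acceptor beads (10 ug/mL final) read after 30 min dark incubation.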
HP1b chromo inh: inhibitors of HP1-beta chromodomain binding to methylated histone tails | AlphaScreen HP1-beta / biotin-H3K9me3 peptide binding | Potency, µM (series often up to 114 µM), without a hit: at the highest dose activity change, negative = inhibition, usual class: inhibitors | 390,000 tested, 0.56% active; further: nearly all actives have a fitted effect of over 70% in size
Target sequence (P83916 whole entry, looked up): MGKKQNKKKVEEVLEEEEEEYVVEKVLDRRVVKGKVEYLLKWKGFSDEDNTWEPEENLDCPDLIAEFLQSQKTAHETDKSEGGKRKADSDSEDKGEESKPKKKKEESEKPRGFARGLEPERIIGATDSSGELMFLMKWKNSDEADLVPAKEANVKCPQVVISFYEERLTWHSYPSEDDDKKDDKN
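AlphaScreen: HP1-beta (50 nM) preformed 30 min with biotin-H3(1-18)K9me3 peptide (50 nM) in PBS pH 7.4, 0.01% Tween-20. Compound added for 30 min at RT, then streptavidin donor/nickel chelate acceptor beads (10 ug/mL) for 30 min.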
G9a block: G9a (human) methyltransferase inhibition; Potency, µM (series often up to 102 µM), for the others: top-dose activity, negative = inhibition, hits mostly inhibitors; 350,000 tested, 8.8% active; G9a H3K9 monomethylation, AlphaScreen, 2 h; further: on the % scale 0 is the no-effect control and ±100 the full control effect; nearly all actives have a fitted effect of over 75% in size
Target sequence (Q96KQ7 913-1193 limits assumed): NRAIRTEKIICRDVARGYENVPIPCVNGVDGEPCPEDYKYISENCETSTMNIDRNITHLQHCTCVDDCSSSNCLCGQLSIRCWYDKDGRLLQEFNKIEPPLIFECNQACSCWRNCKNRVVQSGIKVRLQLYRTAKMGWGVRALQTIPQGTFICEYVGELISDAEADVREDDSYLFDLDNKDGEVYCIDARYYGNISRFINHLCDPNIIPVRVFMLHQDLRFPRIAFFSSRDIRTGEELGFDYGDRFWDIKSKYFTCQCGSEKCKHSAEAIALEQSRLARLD
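Using a bead-based AlphaScreen, monomethylated H3K9 product from 2 h room-temperature reactions (G9a 20 nM, peptide 500 nM, SAM 20 uM) was detected with 0.5 ug/mL rabbit anti-H3K9me1 antibody.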
* marks the source's active call; other numbers are inactive results; ? = inconclusive; / = no result shown; ! = not active in a repeat; [ ] = remark or other dose. The call rests on the fitted dose curve; in most records, active means well fitted inhibition curve with a large enough effect; inconclusive means small, poorly fitted or top-dose-only effect; inactive means no such curve, though single readings can be large or run the other way. Potency means the concentration at half of the fitted maximal effect.

SMILES | JMJD2A Tudor inh | BAZ2B block | L3MBTL1 inh | HP1b chromo inh | G9a block
COc1ccc(N(CC(=O)Nc2ccccc2C(=O)O)S(=O)(=O)c2ccc(C)c([N+](=O)[O-])c2)cc1 | -26% | ? | -8% | 23% | 40µM*
COc1cc(NS(=O)(=O)c2ccc(Nc3nc(-c4ccccc4)cs3)cc2)nc(OC)n1 | ? | 50µM* | -12% | -22% | ?
Cc1nnc(NC(=O)c2cc3ccccc3o2)s1 | -16% | -17% | / | -3% | 26%
CCC(=O)NC1Cc2ccccc2C(c2ccccc2)C1 (centres undefined) | / | / | / | / | 15%[59 µM]
COc1cc(CNCCCN2CCOCC2)cc(Cl)c1OCC(=O)NC(C)(C)C | -5% | -20% | / | 30% | -48%
O=C(c1ccc(F)cc1)c1cn(Cc2ccccc2)c2cc3c(cc2c1=O)OCO3 | -9% | -26% | / | 5% | 3%[59 µM]
CCCCNC(=S)Nc1cccc2cnccc12 | -6% | 12% | -4% | 3% | 45µM*
COc1ccc2c(Sc3ccccc3)c(C(=O)NCCc3ccc(Cl)cc3)[nH]c2c1 | -21% | -2% | / | 43% | ?
COCCNc1nnc(SCC(=O)N(C)c2c(N)n(Cc3ccccc3)c(=O)[nH]c2=O)s1 | -10% | -1% | 11% | 24% | 22µM*
C=CCSC(=C(C#N)C#N)c1cc2c([nH]1)CCCC2 | 50µM* | 50µM* | / | ? | -48%[12.7 µM]
O=Cc1ccc(OCCOc2ccc([N+](=O)[O-])cc2)cc1 | ? | 1% | / | 25% | 19%
COc1ccccc1NC(=O)N1CCCC1C(=O)NCc1ccccc1Cl (centres undefined) | -13% | ? | 2% | 23% | -1%
CCN1CCN(Cc2ccc(NC(=O)c3cc(NC(=O)C(=O)c4c[nH]c5ccccc45)cc(OC)c3)cc2C(F)(F)F)CC1 | 35µM* | 40µM* | / | ? | 1%[12.7 µM]
COc1ccc(C)cc1Nc1n[n+](C)c(-c2ccc(O)cc2O)s1 | -17% | -28% | -4% | 47% | 18µM*
COc1ccc(-n2c(=O)c3c4c(sc3n3c(SCCC(C)C)nnc23)COC(C(C)C)C4)cc1 (centres undefined) | -3% | 1% | / | 32% | -5%[59 µM]
CC(=O)c1cccc(NC(=O)C(C)OC(=O)CCc2nc3ccccc3c(=O)[nH]2)c1 (centres undefined) | -4% | / | -2% | 22% | /
CC(C)Oc1ccc(CCc2n[nH]c(=S)n2-c2ccccc2)cc1 | -33% | -23% | -6% | -9% | 2.5µM*
CCn1c(N2CCN(CC(=O)c3c(C)n(C)c4ccccc34)CC2)nc2c1c(=O)[nH]c(=O)n2C | -22% | -6% | 3% | 27% | ?
Cc1ccc(C(=O)N(Cc2ccco2)Cc2sccc2C)cc1 | -14% | 28% | / | 20% | -7%[59 µM]
COc1cc(OC)c(-c2nnc3n(CCc4ccccc4)c(=O)c4ccccc4n23)cc1OC | / | 3% | -9% | / | -11%
O=C1CC(c2ccco2)CC(O)=C1C=Nc1cc(Cl)cc(Cl)c1 (centres undefined) | ? | ? | / | -19% | 10µM*
O=C(CN1C(=O)NC2(CCCc3ccccc32)C1=O)N1CCCCC1 (centres undefined) | -6% | 8% | -4% | 11% | 50µM*
CCn1cc2nc(SCC(=O)Nc3ccccc3C(F)(F)F)n(Cc3ccc(C)cc3)c(=O)c2n1 | -41% | ? | / | 8% | ?
CN(C)CCN(C(=O)c1ccccc1Cl)c1nc2c(Cl)cccc2s1 | 25µM* | -65% | -3% | ? | 10µM*
C/C(=N\NC(=O)c1ccc(Cl)c(Cl)c1)c1ccccn1 | ? | 7.9µM* | / | 22%[57 µM] | -9%
SMILES | JMJD2A Tudor inh | BAZ2B block | L3MBTL1 inh | HP1b chromo inh | G9a block
C=CCOC(=O)c1[nH]c2c(c1C)C(=O)CC(c1ccco1)C2 (centres undefined) | 20µM* | 50µM* | ? | 28µM* | ?
CCOc1ccc(/C=N/n2c(COc3ccccc3)n[nH]c2=S)cc1OC | 20µM* | 23% | / | -10% | 8.9µM*
COc1ccc(C(=O)Nc2ccnn2C2CCN(Cc3ccccn3)CC2)cc1 | -10% | -25%[57.1 µM] | / | 20% | 50µM*
Cn1c(=O)c2c(SCC(=O)NCc3ccco3)nc(-c3ccccc3)nc2n(C)c1=O | 6% | 2% | / | 21%[57 µM] | -3%[59 µM]
CCN1CCn2c3c(c4cc(C)ccc42)CCCC31 (centres undefined) | ? | ? | -20% | ? | 20µM*
COc1cc(C2CC(=O)Nc3c2c(=O)[nH]c2ncnn32)ccc1O (centres undefined) | -6% | -15% | / | 25% | ?
COc1ccc2c(c1)S(=O)(=O)c1ccccc1N2 | -19% | -2% | 3% | 27% | 14%
Cc1cccc(NC(=O)CN(C)C(=O)c2ccc(N3CCCCCC3)c([N+](=O)[O-])c2)c1C | ? | / | -10% | -12%[57 µM] | /
Cc1ccc(C(=O)NC(=S)Nc2c(C)ccc3nsnc23)cc1 | -26% | -38% | -11% | 3% | 11µM*
O=C1/C(=C/c2cccc(Cl)c2)SC(=S)N1CCC(=O)N1CCCCC1CCO (centres undefined) | -11% | 28µM* | / | 22% | /
COc1ccccc1NC(=O)Cn1c(=O)n(CCc2ccccc2)c(=O)c2c3c(sc21)CN(C(C)=O)CC3 | -9% | -5% | / | 15% | 0%[59 µM]
COc1ccc(-c2noc(-c3ccc(N4CCN(c5ccccc5OC)CC4)c([N+](=O)[O-])c3)n2)cc1 | -17% | 0% | / | 7% | -8%[59 µM]
COc1ccc(N2Cc3ccccc3C2=NC(=O)c2ccc(C)cc2)cc1OC | ? | -38% | -11% | 12% | 45µM*
Cn1cc(P(=S)(N2CCOCC2)N2CCOCC2)cc1P(=O)(N1CCOCC1)N1CCOCC1 | ? | -3% | 5% | ? | 10µM*
CC(=O)C1C(c2ccc([N+](=O)[O-])cc2)c2c(noc2C)CC1(C)O (centres undefined) | -1% | 2% | 9% | 18% | -8%[12.7 µM]
Nc1nc(-c2cccs2)c(CC(=O)O)s1 | -34% | 0% | / | 23% | 40µM*
Cc1ccc(-c2nn(-c3cccc(F)c3)cc2CN2CCN(c3ccccn3)CC2)o1 | 35µM* | 50µM* | -19% | ? | ?
O=C(CSc1ccc(-c2ccco2)nn1)N1CCCC1 | -25% | -3% | / | 43% | ?
Cc1cccc(OCC(=O)Nc2ccc3c(c2)nc(CN2CCCCC2)n3C)c1 | 89µM*! | ? | / | 31% | 32µM*
